Measurements from PubChem BioAssay AID454 (Sanford-Burnham Center for Chemical Genomics, 2006).
Screen size: about 10,000 compounds; about 25 (0.2%) were called active.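 The calls were made as follows: active = compound among top-ranked inhibitors of TNF-induced VCAM-1 adhesion protein staining, with the hit upheld by image or statistical review; inactive = the rest, including hits rejected on review.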 For the sample, actives were picked, then their nearest neighbours and some compounds at random.

Assay: inhibitors of TNFa-induced VCAM-1 surface display, cell-based, plate reader, pooled HUVEC, TNFa stimulus (AID 454)
Conditions: HUVEC TNFa-induced VCAM-1 surface immunofluorescence; active compounds read high,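 compound tested at 5 µM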

inhibition, active:
Clc1ccc(C2=Nn3c(nnc3-c3n[nH]c4c3CCC4)SC2)cc1Cl 106%
Oc1ccc(Nc2nc(-c3ccc(O)cc3)cs2)cc1 106%
O=C1c2ccccc2C(Nc2ccc3nc(-c4cccnc4)[nH]c3c2)N1Cc1ccco1 (centres undefined) 79.2%
S=C(NCC1CCCO1)n1nnc2ccccc21 (centres undefined) 104%
CCOC(=O)c1sc(Nc2nc3c(OC)cccc3s2)nc1C 73.7%

inhibition, inactive:
CN(C)/C=C(\C#N)c1nc2ccccc2[nH]1
CCNC(=O)C1CC(=O)N(Cc2ccc3c(c2)OCO3)C(=Nc2ccc(OCC)cc2)S1 (centres undefined)
COC(=O)CC1SCCNC1=O (centres undefined)
C=C(Cl)COc1ccc2c(C)cc(=O)oc2c1
O=S(=O)(Nc1ccccn1)c1ccc(Oc2ccccc2)cc1
CC(C)(C)C1=Nn2c(nnc2-c2n[nH]c3c2CCC3)SC1
CCOC(=O)C(NC(=O)CC)(Nc1ccc(S(=O)(=O)Nc2onc(C)c2C)cc1)C(F)(F)F (centres undefined)
CCOC(=O)c1cnc(-n2nc(C)cc2C)nc1N1CC(C)OC(C)C1 (centres undefined)
CCOc1cc(C2Nc3ccccc3C(=O)N2c2ccccc2OC)ccc1O (centres undefined)
Cc1ccc(S(=O)(=O)N2CCCC2)cc1S(=O)(=O)N1CCCC1
CN(C)S(=O)(=O)c1ccc(Oc2ccc(S(=O)(=O)N(C)C)cc2)cc1
CCOC(=O)N1CCN(C(=O)COc2cc(=O)n(C)c3ccccc23)CC1
CCC(=O)N(Cc1ccco1)c1nc(-c2cc(OC)ccc2OC)cs1
Cc1cc2oc(=O)cc(CN3CCCCC3)c2cc1C(C)C
C/C(=C\c1cc(C(=O)O)c(C)o1)CO
COc1cccc(OCCn2ccnc2)c1
CCOC(=O)N1CCN(S(=O)(=O)c2cc(Cl)ccc2Cl)CC1
COc1ccc(CCn2c(N)c(C#N)c3nc4ccccc4nc32)cc1OC
Cc1nnc(SCCn2c(N3CC(C)CC(C)C3)nc3c2c(=O)n(C)c(=O)n3C)s1 (centres undefined)
Cc1nc2sc3c(c2c(=O)o1)CCC3
Cc1nc(-c2ccccc2)sc1C(N)=O
O=C(Nc1sccc1C(=O)NCc1ccco1)c1cccnc1
COC(=O)c1[nH]c2ccccc2c1NC(=O)CN1CCC(C(N)=O)(N2CCCCC2)CC1
CCN(CC(=O)Nc1ccc2c(c1)CCC2)Cc1nc2ccccc2c(=O)[nH]1
